Laboratory results taken from PubChem BioAssay AID1048 (The Scripps Research Institute Molecular Screening Center, 2008).
Hit rate of the full screen: of about 99,000 compounds, about 390 (0.39%) were called active. Shown is part of a subset that was picked to be rich in actives. A number with no mark means an inactive call. Cut-off read from the data, not from the text of the source: active = TR-FRET ratio above about 2000; inactive = the rest.

assay: TR-FRET detection interference compounds, artefact control for PPARgamma SRC-3 recruitment agonists, biochemical, TR-FRET ratio (AID 1048); conditions: TR-FRET artefact counter-screen, PPARgamma/SRC-3 format; at 8 µM; hits give high values

| Structure (SMILES) | TR-FRET ratio |
| --- | --- |
| O=C(CCc1ccccc1)Nc1ccc(NC(=O)C2CCCCC2)nc1 | 1430 |
| CCC(=O)Nc1sc(C(=O)Nc2ccccc2)c(C)c1C(=O)OC | 1430 |
| Cc1[nH]nc(SCC(=O)NCC(C)C)c1[N+](=O)[O-] | 1720 |
| O=C(Cc1c(F)cccc1Cl)Nc1ccc(-n2cnnn2)cc1 | 1510 |
| CCOC(=O)c1c(NC(=O)CSc2cn(CC)c3ccccc23)sc2c1CCC2 | 1590 |
| Cc1ccccc1-c1n[nH]c(=S)n1/N=C/c1ccc(-c2ccccc2Br)o1 | 2150 (active) |
| O=C(O)Cc1sc(-c2ccccc2)nc1-c1cccs1 | 2530 (active) |
| Cn1cnnc1Sc1ccc(CN2CCN(C3CCCC3)C(CCO)C2)o1 (stereo not given) | 1420 |
| NC1=NC2(CCCCC2)N(c2ccc(F)cc2F)C(N)=N1 | 1410 |
| COCCCNc1nc2c(-c3cccc(C(F)(F)F)c3)nnn2c2ccccc12 | 2690 (active) |
| CCCCN(C(=O)c1ccc(OC(F)(F)F)cc1)c1c(N)n(CCC)c(=O)[nH]c1=O | 1550 |
| CC(=O)Nc1ccc(Nc2nc3c(S(=O)(=O)c4ccc(C)c(C)c4)nnn3c3ccccc23)cc1 | 1560 |
| COc1ccc(CC(NC(C)=O)C(=O)NC2CCN(C(=O)C3CC3)CC2)cc1OC (stereo not given) | 1430 |
| CCOC(=O)N/N=C/c1cccnc1 | 1540 |
| CCOC(=O)c1c(NC(=O)C(C)Sc2c[nH]c3ccccc23)sc2c1CCC2 (stereo not given) | 3480 (active) |
| CCOc1ccc(CCNC(=O)CSc2cc(=O)n(C)c3ccc(Cl)cc23)cc1OCC | 1800 |
| Cc1ccc(-c2cc(C(=O)NCc3cn(C)nc3C)c3cc(Br)ccc3n2)cc1 | 3150 (active) |
| CN(CCc1cnn(C)c1)Cc1cn(C)nc1-c1ccccc1F | 1360 |
| O=c1c2sccc2nc(SCc2cc(=O)n3ccccc3n2)n1-c1ccc(Br)cc1 | 1730 |
| COc1ccc(N2CCN(C(=O)CNS(=O)(=O)c3ccc(C)c(C)c3)CC2)cc1 | 1450 |
| CCn1nc(C)cc1C(=O)N1CCCC(C(=O)c2cccc(OC)c2)C1 (stereo not given) | 1380 |
| COc1ccc(C(=O)CSc2nnc(-c3ccco3)o2)cc1 | 1800 |
| CCN(CC)c1ccc(C(=O)N/N=C/c2ccc(N3CCOCC3)cc2)cc1 | 1580 |
| O=C(NCc1cccs1)c1cc(-c2ccccn2)nc2ccc(Br)cc12 | 2270 (active) |

| Structure (SMILES) | TR-FRET ratio |
| --- | --- |
| COc1ccc(S(=O)(=O)Nc2cccnc2)c(Cl)c1Cl | 1690 |
| Cc1ccc(S(=O)(=O)N2CCOCC2)cc1NC(=O)CSc1nnc(N)s1 | 1740 |
| COc1ccc(C(=O)NNC(=O)c2cc(C)[nH]n2)cc1 | 1480 |
| CCN1CCN(C(=O)CCN2C(=O)c3ccccc3C2=O)CC1 | 1540 |
| Cc1nc(N2CCN(c3ccccn3)CC2)c2c(C)c(C(=O)Nc3ccc(F)cc3)sc2n1 | 1960 |
| Cc1ccc(C(=O)NC(=S)NCCN2CCOCC2)cc1 | 1640 |
| S=c1[nH]nc(-c2ccccc2)n1/N=C/c1c[nH]c2ccccc12 | 1470 |
| CN(C)c1ccc(/C=N/Nc2cc(N3CCOCC3)nc(N3CCOCC3)n2)cc1 | 2070 (active) |
| CCN(CC)c1ccc(C(=O)N/N=C(\C)c2cccc(OC)c2)cc1 | 1500 |
| COc1ccc(OC)c(C(=O)c2ccc(C(=O)N3CCN(Cc4csc(C)n4)CC3)cc2)c1 | 1600 |
| N/C(Cc1ccc([N+](=O)[O-])cc1)=N\OC(=O)C1CCCCC1 | 1640 |
| Cc1nc(N2CCOCC2)c2c(C)c(C(=O)Nc3ccc(C(F)(F)F)cc3)sc2n1 | 1750 |
| Cc1cccc(OCc2ccc(C(=O)Nc3ccc(F)cc3)cc2)c1 | 1440 |
| COn1c(-c2ccc(Cl)cc2Cl)nc2ncccc21 | 1970 |
| CC1COc2ccccc2N1C(=O)c1cccnc1Cl (stereo not given) | 1670 |
| CSCC(=O)N1CCCC(C(=O)c2cc(F)ccc2F)C1 (stereo not given) | 1400 |
| CCc1cc(CNC(=O)CC2C(=O)NCCN2CC2CCCCC2)on1 (stereo not given) | 1630 |
| CCc1ccc(-n2c(SCc3cc(=O)n4cc(Br)ccc4n3)nc3[nH]ncc3c2=O)cc1 | 2480 (active) |
| O=C(CCCn1c(=O)c2sccc2n(CC(=O)NCC2CCCO2)c1=O)NCc1ccco1 (stereo not given) | 1480 |
| CCC(C(=O)OCC(=O)Nc1ccc(C(=O)Nc2ccc(OC)cc2)cc1)c1ccccc1 (stereo not given) | 1460 |
| O=C(O)Cc1sc(-c2ccc(C(=O)O)cc2)nc1-c1ccccc1 | 1690 |
| O=C(COC(=O)c1c2c(nc3ccccc13)CCCC2)c1ccc(Br)s1 | 4220 (active) |
| O=S(=O)(NC1CC1)c1ccc2c3c(cccc13)CC2 | 1560 |
| CC1(C)CC(=O)C(C2c3ccccc3S(=O)(=O)c3ccccc32)C(=O)C1 | 1570 |

| Structure (SMILES) | TR-FRET ratio |
| --- | --- |
| O=C(O)Cc1ccc(-c2ccccc2)cc1 | 1600 |
| Cc1ccc2nc(-c3cccc(Br)c3)cc(C(=O)Nn3cnnc3)c2c1 | 1410 |
| Cc1ccc(NC(=O)NNC(=O)c2sccc2-n2cccc2)cc1 | 1310 |
| CC(C)N(C(=O)Cn1cc(SCC(=O)N2CCCC2)c2ccccc21)C(C)C | 1440 |
| COc1cc(CNc2ncn[nH]2)ccc1OCc1ccccc1C | 1650 |
| CC(=O)c1ccc(NC(=S)N(Cc2ccccc2)C(C)C2CC2)cc1 (stereo not given) | 1760 |
| CCCN(CC(=O)Nc1ccc(C(N)=O)cc1)CC(=O)Nc1ccccc1C | 1400 |
| CCc1ccc(NC(=O)CC2C(=O)NCCN2C(=S)Nc2ccccc2)cc1 (stereo not given) | 1500 |
| CN(C)/N=C/c1cn(-c2ccccc2)nc1-c1cccnc1 | 1610 |
| CCOC(=O)c1c(NC(=O)CNC2CCCc3ccccc32)sc(C(N)=O)c1C (stereo not given) | 2120 (active) |
| Cn1nnnc1NCc1ccc(Cl)c(Cl)c1 | 1750 |
| CC(=O)C1C(c2ccc(Cl)cc2)c2c(n[nH]c2C)CC1(C)O (stereo not given) | 1710 |
| CCc1ccc(OCC(=O)OCC(=O)c2c(N)n(C)c(=O)n(C)c2=O)cc1 | 1320 |
| O=C(NCCOc1ccccc1F)Nc1ccc(Br)cc1 | 1530 |
| Cc1cccc(Nc2nc3c(S(=O)(=O)c4ccccc4)nnn3c3ccccc23)c1C | 1540 |
| C(=N/Nc1cc(N2CCOCC2)nc(N2CCOCC2)n1)/c1ccccc1 | 1290 |
| CN(c1ccccc1)c1nc(N)c([N+](=O)[O-])c(NCc2ccco2)n1 | 1700 |
| O=C(NCc1ccc(F)cc1)C(c1ccccc1)N(C(=O)c1csnn1)C1CC1 (stereo not given) | 1460 |
| O=C1CCCC(O)=C1N=Nc1ccc2ncsc2c1 | 1660 |
| O=C(N/N=C/c1ccccn1)C12CC3CC(CC(C3)C1)C2 | 1520 |
| COc1ccc(C2CC(c3cccs3)=NN2C(=O)COC(=O)c2cc3ccccc3cc2O)cc1OC (stereo not given) | 1600 |
| C/C(=N\Nc1ncc(Cl)cc1Cl)c1cccs1 | 1400 |
| CC(Sc1cccc[n+]1[O-])C(=O)Nc1cccc(S(=O)(=O)N2CCOCC2)c1 (stereo not given) | 1620 |
| COC(=O)c1ccc(/C=N/OCC(=O)Nc2cc(F)ccc2F)cc1 | 1390 |

| Structure (SMILES) | TR-FRET ratio |
| --- | --- |
| CCOP(=O)(OCC)C(Nc1ccc([N+](=O)[O-])cc1)c1ccc(Cl)cc1 (stereo not given) | 1560 |
| Cc1ccc(OCC(=O)NNC(=S)NCc2ccccc2)cc1 | 1530 |
| Cc1ccc(-c2nc(-c3cccnc3)sc2CC(=O)Nc2ccc(C)c(Cl)c2)cc1 | 3550 (active) |
| COCCn1c(=O)[nH]c(=O)c2cc(C(=O)c3cc(OC)ccc3O)cnc21 | 1460 |
| O=C(c1ccccc1Cl)N(Cc1ccccc1F)N1C(=O)CCCC1=O | 1570 |
| CCOC(=O)c1ccc(NC(=O)c2cc(=O)[nH]c3ccccc23)cc1 | 1550 |
| O=C(CCC(=O)NNc1nc2ccccc2c2nc(-c3ccccc3)nn12)NCCCN1CCCC1=O | 1570 |
| Cc1cccc(NC(=O)c2sc(-c3ccccc3)nc2-c2ccc([N+](=O)[O-])cc2)c1 | 1630 |
| Cc1ccccc1-c1n[nH]c(=S)n1C | 1470 |
| CCOC(=O)c1sc(NC(=O)COc2ncnc3ccccc23)c(C(=O)OCC)c1C | 1650 |
| COc1cc(CN(C)Cc2nc3cc(C(F)(F)F)ccc3c(=O)[nH]2)ccc1OC(F)F | 1340 |
| COC(=O)c1ccc(C(=O)OC)c(NC(=S)N2CCN(c3ccc(F)cc3)CC2)c1 | 1500 |
| O=C(NCCCN1CCOCC1)c1ccc(N2CCCC2)c([N+](=O)[O-])c1 | 1590 |
| CCN(C(=O)COC(=O)/C=C/c1nc2ccccc2s1)C1CCS(=O)(=O)C1 (stereo not given) | 1560 |
| CCN(CCCNC(=O)CSc1cc(=O)n(C)c2cc(Cl)ccc12)Cc1ccccc1 | 2580 (active) |
| Cc1cc(C2=NNC(=Nc3ccc(S(=O)(=O)N4CCOCC4)cc3)SC2)c(C)n1CC1CCCO1 (stereo not given) | 1650 |
| CN1CCN(c2ccc(S(=O)(=O)N3CCCCC3)cc2NC(=O)Cc2ccccc2F)CC1 | 1600 |
| OCC1(CCc2ccccc2)CCN(Cc2ccc3nsnc3c2)CC1 | 2140 (active) |
| CCN(CC)CCNc1nc(-c2ccc(OC(F)F)cc2)c(C)s1 | 1480 |
| COc1ccc(C(=O)NNc2cc(C)nc(NNC(=O)c3ccc(OC)cc3)n2)cc1 | 1420 |
| COc1cccc(CNC(=O)CCN2C(=S)NC(C)(C)CC2C)c1 (stereo not given) | 1480 |
| COc1cccc(OC)c1C(=O)NC(=S)Nc1ccc(N2CCOCC2)c(Cl)c1 | 1350 |
| O=C(COC(=O)c1ccccc1F)Nc1cc(S(=O)(=O)N2CCOCC2)ccc1N1CCCC1 | 1600 |
